Test results as given in PubChem BioAssay (Tox21).
Results filed as inconclusive are left out. A call without a number means that no potency is given here. Activity calls are given as the source filed them. The call rests on the fitted dose curve; in most records, active means well fitted curve in the direction sought with a large enough effect in the repeat runs; inconclusive means weak or mixed curves; inactive means no such curve, though single readings can be large; an effect the other way counts as inactive or inconclusive.

What was measured:
[1] = target: Cytochrome P450 2C19 (Homo sapiens) (UniProt P33261); assay: Cytochrome P450 Family 2 Subfamily C Member 19 (CYP2C19) small molecule antagonists: luciferase reporter qHTS assay (AID 1671197); further: nearly all actives have a fitted effect of over 65% in size; further: potency means the concentration at half of the fitted maximal effect
Procedure, shortened: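 Compounds were tested on CYP2C19 activity via proluciferin conversion to luciferin. The 37C, 1 h reaction followed NADPH addition; detection reagent stopped it.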

[2] = target: Cytochrome P450 2C9 (Homo sapiens) (UniProt P11712); assay: Cytochrome P450 Family 2 Subfamily C Member 9 (CYP2C9) small molecule antagonists: luciferase reporter qHTS assay (AID 1671198); further: nearly all actives have a fitted effect of over 50% in size; further: potency means the concentration at half of the fitted maximal effect
Procedure, shortened: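 Enzyme-substrate mix preincubated with compound 10 min at room temperature; reaction started with NADPH regeneration solution, 1 h 37C. Luminescent luciferin product read after 20 min detection reagent.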

[3] = target: Cytochrome P450 1A2 (Homo sapiens) (UniProt P05177); assay: Cytochrome P450 Family 1 Subfamily A Member 2 (CYP1A2) small molecule antagonists: luciferase reporter qHTS assay (AID 1671199); further: nearly all actives have a fitted effect of over 50% in size; further: potency means the concentration at half of the fitted maximal effect
Procedure, shortened: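 CYP1A2 turnover of a luminogenic substrate was quantified after 1 h with NADPH regeneration at room temperature. Furafylline served as positive control.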

[4] = target: Voltage-gated inwardly rectifying potassium channel KCNH2 (Homo sapiens) (UniProt Q12809); assay: Human Ether-a-go-go-Related Gene (hERG) channel small molecule antagonists: fluorescence cell-based qHTS assay (AID 1671200);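 further: hERG-expressing U2OS cells given a thallium stimulus after FluxOR II dye loading; series mostly up to about 77 µM; nearly all actives have a fitted effect of over 50% in size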
Procedure, shortened: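 Channel function was assessed by thallium flux. Cells seeded the previous day and kept at 37 C took up FluxOR II dye over 1 h in the dark at room temperature, then sat another 10 min before stimulation.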

[5] = target: Cytochrome P450 3A4 (Homo sapiens) (UniProt P08684); assay: Cytochrome P450 Family 3 Subfamily A Member 4 (CYP3A4) small molecule antagonists: luciferase reporter qHTS assay (AID 1671201); further: nearly all actives have a fitted effect of over 50% in size; further: potency means the concentration at half of the fitted maximal effect
Procedure, shortened: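 Compounds in DMSO were pin-transferred onto CYP3A4 enzyme-substrate mix and held 10 min at room temperature. NADPH regenerating solution started the reaction for 1 h; luciferin detection reagent stopped it, and luminescence was read after 20 min.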

Sequence of Cytochrome P450 2C19 (Homo sapiens) (P33261 whole entry, looked up): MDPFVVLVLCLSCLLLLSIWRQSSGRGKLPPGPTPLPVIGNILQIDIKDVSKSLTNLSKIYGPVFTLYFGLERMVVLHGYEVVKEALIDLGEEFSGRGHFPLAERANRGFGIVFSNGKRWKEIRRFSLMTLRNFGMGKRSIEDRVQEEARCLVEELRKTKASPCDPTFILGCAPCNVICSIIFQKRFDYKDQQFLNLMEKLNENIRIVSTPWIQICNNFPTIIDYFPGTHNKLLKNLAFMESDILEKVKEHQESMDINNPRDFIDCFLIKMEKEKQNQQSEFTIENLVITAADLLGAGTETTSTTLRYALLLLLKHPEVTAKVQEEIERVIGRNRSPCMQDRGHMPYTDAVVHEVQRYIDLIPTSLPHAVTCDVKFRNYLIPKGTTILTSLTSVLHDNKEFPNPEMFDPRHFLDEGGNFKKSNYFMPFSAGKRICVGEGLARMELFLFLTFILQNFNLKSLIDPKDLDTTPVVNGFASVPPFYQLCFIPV
Sequence of Voltage-gated inwardly rectifying potassium channel KCNH2 (Homo sapiens) (Q12809 whole entry, looked up): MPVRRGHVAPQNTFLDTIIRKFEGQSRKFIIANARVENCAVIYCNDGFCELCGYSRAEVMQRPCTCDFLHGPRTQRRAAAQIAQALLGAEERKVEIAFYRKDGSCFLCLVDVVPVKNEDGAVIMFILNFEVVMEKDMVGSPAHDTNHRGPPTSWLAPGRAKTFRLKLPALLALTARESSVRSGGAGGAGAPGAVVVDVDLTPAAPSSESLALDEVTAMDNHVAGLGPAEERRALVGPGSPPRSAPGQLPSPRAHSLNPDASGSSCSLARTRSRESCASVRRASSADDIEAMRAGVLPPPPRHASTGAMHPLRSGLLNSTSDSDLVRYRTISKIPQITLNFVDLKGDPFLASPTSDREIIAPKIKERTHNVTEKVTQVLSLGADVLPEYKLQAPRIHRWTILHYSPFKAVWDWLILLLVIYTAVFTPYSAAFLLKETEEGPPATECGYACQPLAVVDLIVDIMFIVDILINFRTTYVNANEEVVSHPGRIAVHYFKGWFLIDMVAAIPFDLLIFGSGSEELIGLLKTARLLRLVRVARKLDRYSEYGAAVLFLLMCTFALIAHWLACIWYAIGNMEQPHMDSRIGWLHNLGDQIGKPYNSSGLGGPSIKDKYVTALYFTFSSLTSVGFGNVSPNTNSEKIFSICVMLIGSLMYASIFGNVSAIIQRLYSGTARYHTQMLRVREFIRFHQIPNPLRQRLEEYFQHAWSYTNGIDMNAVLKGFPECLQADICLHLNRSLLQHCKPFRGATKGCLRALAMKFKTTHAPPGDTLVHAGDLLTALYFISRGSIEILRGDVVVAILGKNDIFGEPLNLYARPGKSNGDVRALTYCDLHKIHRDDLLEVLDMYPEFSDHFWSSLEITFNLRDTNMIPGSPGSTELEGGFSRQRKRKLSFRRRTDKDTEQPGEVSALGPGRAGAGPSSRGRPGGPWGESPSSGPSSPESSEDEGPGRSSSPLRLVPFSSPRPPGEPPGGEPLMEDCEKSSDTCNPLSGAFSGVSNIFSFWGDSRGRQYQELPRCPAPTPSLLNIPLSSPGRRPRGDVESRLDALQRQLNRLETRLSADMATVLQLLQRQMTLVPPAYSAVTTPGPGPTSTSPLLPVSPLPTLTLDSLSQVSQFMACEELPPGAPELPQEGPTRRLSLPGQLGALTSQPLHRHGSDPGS
Sequence of Cytochrome P450 1A2 (Homo sapiens) (P05177 whole entry, looked up): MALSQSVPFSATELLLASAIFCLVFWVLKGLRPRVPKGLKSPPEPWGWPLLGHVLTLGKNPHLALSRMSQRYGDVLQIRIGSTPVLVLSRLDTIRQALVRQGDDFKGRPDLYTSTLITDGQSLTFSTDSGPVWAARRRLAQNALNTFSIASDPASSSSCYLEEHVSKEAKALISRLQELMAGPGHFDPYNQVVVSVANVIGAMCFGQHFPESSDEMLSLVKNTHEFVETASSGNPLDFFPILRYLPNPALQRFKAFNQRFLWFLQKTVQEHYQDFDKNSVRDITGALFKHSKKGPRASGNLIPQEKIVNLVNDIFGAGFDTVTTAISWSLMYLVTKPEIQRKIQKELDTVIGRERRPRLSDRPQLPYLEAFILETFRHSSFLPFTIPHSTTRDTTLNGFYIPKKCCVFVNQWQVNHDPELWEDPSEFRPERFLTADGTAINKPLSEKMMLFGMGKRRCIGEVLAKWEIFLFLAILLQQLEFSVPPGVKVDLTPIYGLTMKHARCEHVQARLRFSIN
Sequence of Cytochrome P450 3A4 (Homo sapiens) (P08684 whole entry, looked up): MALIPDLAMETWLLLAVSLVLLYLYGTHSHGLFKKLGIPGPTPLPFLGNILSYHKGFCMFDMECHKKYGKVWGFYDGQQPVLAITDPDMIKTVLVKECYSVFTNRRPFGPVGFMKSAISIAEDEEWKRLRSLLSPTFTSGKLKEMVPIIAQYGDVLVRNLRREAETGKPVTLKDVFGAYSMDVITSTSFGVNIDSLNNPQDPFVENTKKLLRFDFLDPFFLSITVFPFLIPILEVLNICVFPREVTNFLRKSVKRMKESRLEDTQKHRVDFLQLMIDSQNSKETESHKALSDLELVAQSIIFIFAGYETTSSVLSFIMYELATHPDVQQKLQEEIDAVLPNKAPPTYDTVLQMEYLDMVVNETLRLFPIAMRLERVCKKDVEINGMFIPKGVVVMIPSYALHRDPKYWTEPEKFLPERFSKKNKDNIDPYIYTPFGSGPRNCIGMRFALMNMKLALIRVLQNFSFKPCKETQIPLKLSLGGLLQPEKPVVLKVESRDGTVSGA
Sequence of Cytochrome P450 2C9 (Homo sapiens) (P11712 whole entry, looked up): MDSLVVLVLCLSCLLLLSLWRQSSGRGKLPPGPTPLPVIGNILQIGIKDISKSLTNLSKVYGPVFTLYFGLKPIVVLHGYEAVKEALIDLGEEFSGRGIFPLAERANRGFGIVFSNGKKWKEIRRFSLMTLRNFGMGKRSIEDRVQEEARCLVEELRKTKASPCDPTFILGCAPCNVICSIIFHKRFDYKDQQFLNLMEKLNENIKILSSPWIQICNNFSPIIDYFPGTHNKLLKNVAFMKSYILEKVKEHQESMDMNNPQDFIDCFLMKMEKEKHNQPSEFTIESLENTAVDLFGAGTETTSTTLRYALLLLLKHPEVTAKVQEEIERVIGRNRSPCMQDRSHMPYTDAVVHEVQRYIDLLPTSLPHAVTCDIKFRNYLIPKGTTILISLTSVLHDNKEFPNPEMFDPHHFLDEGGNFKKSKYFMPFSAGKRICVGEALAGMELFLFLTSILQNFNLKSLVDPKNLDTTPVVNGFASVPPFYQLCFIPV

SMILES | Potency [1] | Potency [2] | Potency [3] | Potency [4] | Potency [5]
O=C(O)[C@@H]1[C@H]2C[C@H]3c4[nH]c5ccccc5c4CCN3C[C@@H]2CC[C@@H]1O | 8.71 µM (active) | inactive | inactive | inactive | inactive
CCCCCCOC(=O)CCC | inactive | inactive | inactive | inactive | inactive
Oc1ccc(Sc2ccc(O)cc2)cc1 | 37.3 µM (active) | inactive | 41.9 µM (active) | inactive | 37.3 µM (active)
CCOC(=O)[C@H](CCc1ccccc1)N[C@H]1CCc2ccccc2N(CC(=O)O)C1=O | 6.92 µM (active) | 8.71 µM (active) | 12.9 µM (active) | – | –
Cc1ccc2c(ccc3ccccc32)c1 | 35.7 µM (active) | 35.7 µM (active) | 3.18 µM (active) | inactive | inactive
Cc1cc(CC(=O)O)c(C)n1-c1ccc(Cl)cc1 | 7.76 µM (active) | 15.5 µM (active) | inactive | inactive | –
c1ccc(CNCc2ccccc2)cc1 | 6.33 µM (active) | 44.8 µM (active) | 25.2 µM (active) | inactive | inactive
CCOC(=O)C1=C(C)NC(C)=C(C(=O)OC)C1c1cccc([N+](=O)[O-])c1 (centres undefined) | 1.55 µM (active) | 0.977 µM (active) | inactive | inactive | –
C=CC[N+]1([C@H]2C[C@H]3[C@@H]4CC[C@H]5C[C@H](OC(C)=O)[C@@H](N6CCCCC6)C[C@]5(C)[C@H]4CC[C@]3(C)[C@H]2OC(=O)CC)CCCCC1 | inactive | inactive | inactive | inactive | –
O=C(O)Cc1sc(-c2ccccc2)nc1-c1ccc(Cl)cc1 | inactive | 4.9 µM (active) | – | inactive | inactive
